High-throughput results deposited in PubChem BioAssay by several laboratories.
IEC-6 cytotox = IEC-6 cytotoxicity, counter-screen for KLF5 inhibitors; luminescence viability; 0.78% of 290,000 active; AID 1825; inhibition, % at 5 µM; in the data active means inhibition above about 22%;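 further: 0% = plate median of test compound wells and 100% = cytotoxic reference compound wells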
Ba/F3 V617F tox = loss of viability in JAK2V617F-driven Ba/F3 cells; 1.1% of 220,000 active; AID 1446; Ba/F3 EpoR-JAK2V617F viability, ATP luminescence; inhibition, % at 5.6 µM;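 active means inhibition above the campaign mean plus 3 SD over all tested compounds, cut at about 24% in these data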;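 further: cytokine-independent growth of Ba/F3 cells driven by EpoR plus mutant JAK2; 0% = DMSO-treated cells and 100% = JAK inhibitor I control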
BaF3 parental = parental Ba/F3 viability inhibition as JAK2V617F counter-screen; CellTiter-Glo ATP luminescence; inhibition, % at 5.6 µM; 1.1% of 220,000 active; AID 1486;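 active means inhibition above a per-campaign cutoff, the mean inhibition of all tested compounds plus 3 SD, cut at about 27% in these data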;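 further: 0% = DMSO wells and 100% = JAK Inhibitor I control wells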
KLF5 inh = suppresses KLF5 promoter-driven expression. DLD-1 KLF5 promoter-luciferase reporter, luminescence. inhibition, % at 5 µM. 0.23% of 290,000 active. AID 1700;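 active means inhibition above a per-plate limit of that plate's mean compound inhibition plus 3 SD, cut at about 60% in these data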;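 further: 0% = DMSO wells and 100% = LY294002 at 200 µM; higher means less KLF5 promoter-driven luciferase light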
APP 5UTR inh = APP translation inhibition; SH-SY5Y APP 5'UTR-luciferase reporter, luminescence; inhibition, % at 2 µM; 0.82% of 190,000 active; AID 1285;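 active means inhibition above a set limit, derived from the sample mean plus 3 SD, cut at about 45% in these data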
An asterisk follows results filed as active; nt = not tested or not shown. Hits are enriched below; roughly 1.8% of the tested compounds scored in any of these assays.

SMILES | IEC-6 cytotox | Ba/F3 V617F tox | BaF3 parental | KLF5 inh | APP 5UTR inh
CC1=CC(C)(C)N2C(=O)C(=O)c3cc(OC(=O)c4ccco4)cc1c32 | 88* | 69* | 53* | 27 | 66*
COc1ccc2c(c1)C=C(CN1CCC(CO)(CCc3ccccc3)CC1)CO2 | -4 | -3 | 4 | 9 | -11
Cc1ccc(-n2ncc3c2CCCC3NC(=O)c2ccoc2)cc1C (stereo unspecified) | -7 | nt | nt | -26 | nt
O=C(Cc1cccc(C(F)(F)F)c1)N1CCCC1 | -3 | nt | nt | -28 | nt
CCCc1nc2oc3c(NCCCN(C)C)ncnc3c2c2c1CCCC2 | -6 | 68* | 69* | -31 | nt
Cc1c(C(=O)C(=O)N2CC=C(c3ccccc3)CC2)c2ccccc2n1C | 47* | 77* | 28* | 38 | 82*
Cc1ccc(NC(=O)Cn2cc(C(=O)C3CC3)c3ccccc32)c(C)c1 | -3 | nt | nt | 13 | nt
COc1cccc(Sc2ccccc2/C=N/NC(N)=O)c1 | 7 | 3 | 7 | 16 | 65*
C/C(=N\NC(=O)c1cccc(C)c1O)c1ccc(NC(=O)Cc2ccccc2)cc1 | 2 | nt | nt | -164 | nt
Cc1c(C(=O)N/N=C/c2ccc(N(C)C)cc2)[nH]c2ccc(Cl)cc12 | 14 | 0 | 1 | -21 | 90*
Cc1ccc(C)c(C(=O)COC(=O)c2cc([N+](=O)[O-])ccc2NCCO)c1 | -7 | 2 | 6 | -11 | 0
O=C(CCS(=O)(=O)c1ccccc1)NCc1ccccc1 | -1 | nt | nt | -17 | nt
CC1CCN(C(=O)C2CCN(S(=O)(=O)c3cc(Cl)ccc3Cl)CC2)CC1 | 2 | 3 | -9 | -12 | nt
Cc1[nH]c2ccccc2c1CCN(Cc1cccnc1)C(=S)Nc1cccc(F)c1 | 2 | 27* | 30* | -7 | -22
COC(=O)c1cc(Br)ccc1NC(=O)Nc1ccc(C)cc1 | 1 | 4 | 34* | -41 | 9
S=C(NC1CCCCC1)N1CCN(C2CCCCC2)CC1 | 4 | -3 | 4 | -5 | 4
Cc1ccc(N2CC(O)(c3cccs3)[N+]3=C2CCCC3)cc1 (stereo unspecified) | 4 | 9 | 45* | -7 | -4
CNS(=O)(=O)c1cc(OC)c(OC)cc1CC(=O)OC | -3 | -5 | -3 | -19 | -16
O=C(Nc1ccccc1C(F)(F)F)N1CCN(c2ccccn2)CC1 | 5 | 0 | 89* | -11 | -10
Cc1sc2ncnc(N/N=C/c3ccccc3O)c2c1C | 8 | -6 | 2 | 17 | 77*
COc1ccc(-n2ncc(N(C)n3cccc3)c(Cl)c2=O)cc1 | -2 | 1 | 2 | -158 | -133
Clc1ccc2ccc3cccnc3c2n1 | 2 | nt | nt | -21 | nt
Cc1ccc(-n2c(C)nnc2SCC(=O)NC2CCCC2)cc1 | -3 | nt | nt | -22 | nt
CC(/C=C/C(=O)c1ccc(C)cc1)=C\c1ccccc1 | 6 | 0 | 8 | 5 | -12
CC[n+]1c(/C=C/c2c[nH]c3ccccc23)ccc2cc(C)ccc21 | 10 | 91* | 79* | 17 | -6
SMILES | IEC-6 cytotox | Ba/F3 V617F tox | BaF3 parental | KLF5 inh | APP 5UTR inh
OCc1ccc(O)c2ncccc12 | -6 | 67* | 32* | -7 | 36
COc1ccc(-c2n(Cc3ccccc3)c3ccccc3[n+]2Cc2ccccc2)cc1 | 11 | 96* | 74* | 9 | -13
CCC1CCC(C(=O)NNC(=O)c2cc(-c3ccco3)[nH]n2)CC1 (stereo unspecified) | -5 | -5 | 4 | -24 | 34
Cc1cc(C)c2c(c1)/C(=N\N=c1\sc3ccccc3n1C)C(=O)N2 | 1 | 1 | 39* | -17 | nt
CC(=O)N1CCCN(Cc2cn(-c3ccc(C)cc3)nc2-c2cccc(C)c2)CC1 | 2 | 0 | 41* | -22 | -6
CCOC(=O)C1=C(N)n2c(s/c(=C\c3cccs3)c2=O)=C(C(=O)OCC)C1c1cccs1 (stereo unspecified) | 18 | 42* | 54* | 6 | 3
N#CC1=C2SCN(c3ccccc3)CN2C(=O)CC1c1ccccc1Cl (stereo unspecified) | 5 | 2 | 39* | -13 | 0
CCc1nc(C)cn1S(=O)(=O)c1ccc([N+](=O)[O-])cc1 | 1 | -1 | 4 | -29 | 0
NNc1nc2c(F)cc(F)cc2s1 | 4 | 3 | 5 | -62 | -167
O=S(=O)(Nc1cc(Sc2cccc3cccnc23)c(O)c2ccccc12)c1ccc(F)cc1 | 51* | -3 | 3 | 2 | 78*
Oc1c(CN2CCCCC2)cc(COCc2ccccc2)c2cccnc12 | 2 | 89* | 99* | 48 | 85*
CC12Cc3ccc4ccccc4c3C=C1C[N+](C)(C)C2 (stereo unspecified) | 3 | 27* | 40* | -12 | -3
CCOc1ccccc1NC(=O)COC(=O)CC(C)(C)CC1=NS(=O)(=O)c2ccccc2N1 | 18 | nt | nt | -10 | nt
CCCc1nnc(NC(=O)C2CC(=O)N(C3CCCC3)C2)s1 (stereo unspecified) | -1 | nt | nt | -6 | nt
Cc1ccccc1C(=O)N1CCN(c2ccc(NC(=O)c3ccc4c(c3)OCO4)cc2)CC1 | 36* | 67* | 67* | 56 | 11
Cc1oc(-c2ccccc2Cl)nc1CS(=O)CC(=O)NCc1ccc2c(c1)OCO2 (stereo unspecified) | -5 | nt | nt | -14 | nt
OCCC1CN(Cc2nc3ccccc3s2)CCN1C1CCCC1 (stereo unspecified) | -3 | -5 | 3 | 0 | 1
N#CCSc1nc2ccccc2c2nc3ccccc3n12 | 5 | 63* | 49* | -22 | 21
Cc1cc(=O)oc2cc(OCCCC[n+]3ccccc3)ccc12 | -6 | -2 | -1 | -51 | nt
COc1ccc(N(Cc2ccccc2)S(=O)(=O)c2cc(C(=O)O)ccc2Cl)cc1 | -7 | nt | nt | -21 | nt
C[C@H](NC(=O)C1CC(=O)N(c2ccc3c(c2)OCCO3)C1)C(=O)N1CCCCC1 (stereo partly specified) | 4 | nt | nt | -36 | nt
CC(Sc1nnc2ccccn12)C(=O)Nc1ncc(Cl)cc1Cl (stereo unspecified) | 4 | 3 | -1 | -46 | -6
CCCCOc1ncnc2c1[nH]c1ccccc12 | 4 | 0 | 35* | -23 | -11
CCc1ccc(N2CC(O)(c3cccs3)[N+]3=C2SCCC3)cc1 (stereo unspecified) | -2 | 52* | 57* | -15 | 1
CC(=O)c1ccc(NC(=S)N(CCCN(C)C)Cc2ccccc2)cc1 | 3 | -5 | 2 | -29 | nt
SMILES | IEC-6 cytotox | Ba/F3 V617F tox | BaF3 parental | KLF5 inh | APP 5UTR inh
CCCn1c(/C=N/Nc2nc3ccccc3[nH]2)nc2ccccc21 | -7 | -2 | 3 | -119 | 74*
O=C(N/N=C/c1ccc(Cl)cc1)c1sccc1OCc1ccc(F)cc1 | 22 | 72* | 47* | 23 | nt
Cc1cc(F)ccc1S(=O)(=O)N1CCCOC1CNC(=O)C(=O)NCc1cccnc1 (stereo unspecified) | -7 | nt | nt | -37 | nt
COc1cccc(CN(C)C(=O)c2cc(COc3ccc4ncccc4c3)on2)c1 | 14 | 54* | 71* | -32 | 9
CC#CC[N+](C)(C)CCCCCCCC | 8 | 66* | 63* | 27 | nt
CN(C1=C(N2CCCCC2)C(=O)c2ccccc2C1=O)c1ccccc1 | -1 | 26* | 65* | -2 | -4
CCc1ccc(N2CCN(S(=O)(=O)CC34CCC(CC3=O)C4(C)C)CC2)cc1 (stereo unspecified) | 3 | nt | nt | -29 | nt
COc1ccc(C(=O)/C(C#N)=N/Nc2ccccc2[N+](=O)[O-])cc1 | 4 | -1 | 2 | -6 | 70*
C[C@H](NC(=O)c1ccccc1Cl)C(=O)NCc1cccs1 | -8 | -1 | 9 | -6 | -19
Cc1cc(=O)[nH]c(N/N=C/c2cccc(Br)c2)n1 | 2 | nt | nt | -41 | nt
